Screens deposited in PubChem BioAssay by several laboratories.
The list is not random: actives were taken first. Their share in the collection is about 2.7%.
MsrA inhibitor: inhibits bovine methionine sulfoxide reductase A; purified bovine MsrA, absorbance read-out; inhibition, % at 15.5 µM; 360,000 tested, 0.75% active; AID 651718;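 note: 0% = vehicle wells with enzyme and 100% = reference inhibitor wells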
MsrA act: activates bovine MsrA enzyme; AID 602163; activation, % at 10.6 µM; 360,000 tested, 0.3% active; purified bovine MsrA, absorbance read-out; in the data active = activation above about 7.5%;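 note: 0% = vehicle and 100% = reference activator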
NadD block: NadD (S. aureus) enzyme inhibition. purified NadD enzyme, colorimetric absorbance read-out. inhibition, % at 20 µM. 360,000 tested, 0.78% active. AID 602399; in the data active = inhibition above about 26%
rCAG RNA binder: molecules binding r(CAG) RNA repeats; r(CAG) RNA repeat, TO-PRO-1 dye displacement fluorescence; inhibition, % at 3 µM; 370,000 tested, 1.3% active;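 active = inhibition above the plate cutoff, the mean of all test compounds on that plate plus 3 SD, cut at about 35% in these data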;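 note: 0% = DMSO alone and 100% = 100 µM mitoxantrone as full dye displacement; higher means more dye released from RNA so lower well fluorescence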
MsrA inh confirm: confirmation of bovine MsrA inhibitors | inhibition, % at 15.5 µM | purified bovine MsrA, absorbance read-out | 2,300 tested, 41% active | shares compounds with MsrA inhibitor | AID 651822;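 note: coupled to thioredoxin reductase with NADPH and selenocystamine and DMSO as substrate; 0% = vehicle only and 100% = full effect of reference inhibitor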
* hit, by the source's call. Cut-off read from the data, not from the text of the source, unless noted: active = inhibition above about 4.5%; inactive = the rest.

COc1cc2c(cc1OC)CN(c1ccc([N+](=O)[O-])cc1C#N)CC2 was read as MsrA inhibitor 0.8, MsrA act -2.7, NadD block -1.9 and rCAG RNA binder 5.5.
For COC(=O)c1ccccc1SC(CC(=O)c1ccccc1)c1ccc(F)cc1 (centres undefined) the results were MsrA inhibitor -0.2, MsrA act -2.7, NadD block -2.6 and rCAG RNA binder 34.2.
COc1cccc(C2C(C(=O)c3ccco3)=C(O)C(=O)N2CCCN2CCOCC2)c1OC (centres undefined) was read as MsrA inhibitor 4.7*, MsrA act -6.1, NadD block -2.5, rCAG RNA binder 4.7 and MsrA inh confirm -0.2.
`CC(=O)c1ccc(N2CCN(S(=O)(=O)c3c(C(=O)N4CCCC4)c(C)n(C)c3C)CC2)cc1` gave MsrA inhibitor 5.1*, MsrA act -3.1, NadD block -2.1, rCAG RNA binder -1.4 and MsrA inh confirm 3.6.
COc1ccc(/C=C/C(=O)Nc2ccccc2C(=O)O)cc1OC was read as MsrA inhibitor 5.2*, MsrA act -10.8, NadD block -3.5, rCAG RNA binder 10.2 and MsrA inh confirm 5.4*.
For COc1cc2c(cc1OC)CN(c1ccc([N+](=O)[O-])cc1Cl)CC2 the results were MsrA inhibitor 4.8*, MsrA act -1.1, NadD block -2.2, rCAG RNA binder 15.6 and MsrA inh confirm 1.1.
O=C(Nc1nnc([C@@H]2C[C@H](O)[C@@H](CO)O2)s1)Nc1ccc(F)cc1F was read as MsrA inhibitor 1.9, MsrA act -0.8, NadD block -4.3 and rCAG RNA binder 0.6.
`COc1ccc(C)cc1NC(=O)Cn1c(=O)oc2ccccc21` gave MsrA inhibitor -0.8, MsrA act 0.1, NadD block -7.0 and rCAG RNA binder -0.1.
For O=c1c2cc(C(F)(F)F)ccc2sn1-c1ccccc1 the results were MsrA inhibitor -0.7, MsrA act 7.0, NadD block 4.1 and rCAG RNA binder 2.3.
`CN=c1sc2c(n1C)C(=O)c1ccccc1C2=O` gave MsrA inhibitor 9.7*, MsrA act 5.6, NadD block 0.6, rCAG RNA binder 3.6 and MsrA inh confirm 7.0*.
Screening O=C1CCC/C1=C/Nc1ccc(Cl)cc1 returned MsrA inhibitor 6.0*, MsrA act -2.7, NadD block -1.2, rCAG RNA binder 1.6 and MsrA inh confirm 4.5.
`C/C(=C\c1ccc(C)o1)C(=O)c1c(C)cc(C)[nH]c1=O` gave MsrA inhibitor 7.3*, MsrA act -7.5, NadD block 3.4, rCAG RNA binder -0.2 and MsrA inh confirm 3.6.
COc1cccc(N=c2oc3ccccc3cc2-c2nc3ccccc3[nH]2)c1 was read as MsrA inhibitor 5.2*, MsrA act -3.3, NadD block -3.8, rCAG RNA binder 1.1 and MsrA inh confirm 1.5.
Screening COc1ccc(-n2c(COc3ccc(Cl)cc3)nnc2SCC(=O)Nc2ccc3c(c2)OCO3)cc1 returned rCAG RNA binder 9.9.
For O=C(O)CCC(=O)Nc1ccc(/C=C/C(=O)C2CC2)cc1 the results were MsrA inhibitor 7.3*, MsrA act -6.0, NadD block 1.2, rCAG RNA binder 0.9 and MsrA inh confirm 2.6.
Screening COc1ccc(C2=NS(=O)(=O)N(C)C(C(=O)NCc3ccccn3)=C2)cc1 returned MsrA inhibitor 4.7*, MsrA act -1.1, NadD block -1.0, rCAG RNA binder 2.9 and MsrA inh confirm 3.0.
For C=CCNC(=O)c1ccccc1NC(=O)C1COc2ccccc2O1 (centres undefined) the results were MsrA inhibitor -0.8, MsrA act -2.8, NadD block -2.4 and rCAG RNA binder -2.1.
`CCCN1CCCc2cc(CN)ccc21` gave MsrA inhibitor 16.0*, MsrA act -6.2, NadD block -5.1, rCAG RNA binder -0.5 and MsrA inh confirm -0.7.
Cc1ccc(S(=O)(=O)Oc2ccccc2/C=N/O)cc1 was read as MsrA inhibitor 0.9, MsrA act -3.3, NadD block -2.8 and rCAG RNA binder -1.4.
`COC(=O)Nc1nc2c(C)cccc2s1` gave MsrA inhibitor 1.0, MsrA act -0.5, NadD block -2.0 and rCAG RNA binder 0.2.
COc1cccc(C(=O)N2CCn3c2nc2ccccc23)c1 was read as MsrA inhibitor 0.1, MsrA act -7.1, NadD block -3.4 and rCAG RNA binder -2.7.
Screening NC(=O)NC(=O)CC1S/C(=N/N=C/c2ccccc2)NC1=O (centres undefined) returned MsrA inhibitor 5.3*, MsrA act -14.9, NadD block 0.7, rCAG RNA binder 1.1 and MsrA inh confirm 4.2.
`Cc1[nH]nc2c1C(c1ccsc1)C1=C(CC(C)(C)CC1=O)N2` (centres undefined) gave MsrA inhibitor 4.7*, MsrA act -13.5, NadD block 0.0, rCAG RNA binder -2.2 and MsrA inh confirm 2.8.
O=c1[nH]nc(N/N=C/c2ccccc2OC(F)F)c(=O)[nH]1 was read as MsrA inhibitor 5.0*, MsrA act -4.4, NadD block -8.9, rCAG RNA binder -0.9 and MsrA inh confirm 3.2.
COc1ccc(CN(C)S(=O)(=O)c2nnc(NC(=O)c3ccccc3)s2)cc1OC was read as MsrA inhibitor 0.1, MsrA act -4.3, NadD block -3.9 and rCAG RNA binder 10.4.
CNC(=S)N1N=C(c2ccc(Br)cc2)CC1c1ccc(OC)cc1 (centres undefined) was read as MsrA inhibitor 5.7*, MsrA act -4.6, NadD block -3.0, rCAG RNA binder 6.4 and MsrA inh confirm 2.9.
`CCc1cc(C(=O)Cc2nc3ccccc3[nH]2)c(O)cc1O` gave MsrA inhibitor 5.0*, MsrA act -2.5, NadD block 2.1, rCAG RNA binder 7.4 and MsrA inh confirm 4.4.
`COc1ccc(/C=C/C(=O)Nc2ccc3nc4n(c(=O)c3c2)CCCC4)cc1` gave MsrA inhibitor 2.6, MsrA act -1.9, NadD block 1.2 and rCAG RNA binder 4.7.
Screening CCOC(=O)c1ccc(Cl)c(NC(=O)c2ccc(-c3ccccc3)cc2)c1 returned MsrA inhibitor 0.9, MsrA act -5.7, NadD block -0.1 and rCAG RNA binder -1.1.
`COCCCN1C(=O)C(=O)/C(=C(/O)c2ccc(OC)cc2C)C1c1cccnc1` (centres undefined) gave MsrA inhibitor 4.8*, MsrA act -4.8, NadD block -0.7, rCAG RNA binder -1.7 and MsrA inh confirm 2.6.
`CCOc1ccc(NC(=O)c2sc3nc(N4CCOCC4)c4c(c3c2N)CC(C)(C)OC4)cc1` gave MsrA inhibitor -0.2, MsrA act -8.7, NadD block -8.3 and rCAG RNA binder 3.5.
COc1ccc(CN(Cc2ccc(C(=O)O)cc2)C(=S)Nc2ccccc2C)cc1OC was read as MsrA inhibitor -1.0, MsrA act -1.4, NadD block 7.1 and rCAG RNA binder 2.1.
For Cc1nn(-c2ccccc2)c(N2CCCCC2)c1/C=N/NC(=O)c1ccncc1 the results were MsrA inhibitor 0.9, MsrA act -1.4, NadD block 0.9 and rCAG RNA binder -2.7.
CCOC(=O)CC[C@@]1(C(=O)OCC)C[C@@H](CC(=O)NCc2cccs2)C(=O)N2CCCC=C21 was read as rCAG RNA binder 1.4.
